Laboratory results reported in the supplement of paper PMC13380429.

Each molecule was assayed on Vero E6 infected with SARS-CoV-2 (assay: morphology score (similarity to uninfected cells); higher = more like uninfected cells). Conditions: 24 h.

Row | Compound | morphology score
1 | C[n+]1cc2c3c(ccc2c2ccc4cc5c(cc4c21)OCO5)OCO3 [sanguinarium-chloride] (10 µM) | -0.0249
2 | CN1CC(O)C2=C/C(=N/NC(N)=O)C(=O)C=C21 (configuration not stated) [carbazochrome] (10 µM) | 0.0013
3 | CC(=C(CCOC(=O)C(C)C)SSC(CCOC(=O)C(C)C)=C(C)N(C=O)Cc1cnc(C)nc1N)N(C=O)Cc1cnc(C)nc1N (stereo in doubt) [sulbutiamine] (10 µM) | 0.0249
4 | CN(C)CCCN1c2ccccc2Sc2ccc(C(F)(F)F)cc21 [triflupromazine] (10 µM) | 0.465
5 | Cc1[nH]c(/C=C2\C(=O)Nc3ccc(S(=O)(=O)Cc4c(Cl)cccc4Cl)cc32)c(C)c1C(=O)N1CCC[C@@H]1CN1CCCC1 (0.833333 µM) | 0.159

These molecules were tested on Vero E6 infected with SARS-CoV-2 (assay: SARS-CoV-2 infection rate relative to infected DMSO; higher = more infection, active = 60 or less). Conditions: 24 h.

Row | Compound | SARS-CoV-2 infection rate
6 | C[C@]12CC[C@H](O)C[C@H]1CC[C@@H]1[C@@H]2CC[C@]2(C)[C@@](O)(c3ccoc3)CC[C@]12O [rostafuroxine] (10 µM) | 118% (inactive)
7 | CC1Sc2c(C(=O)O)c(=O)c3cc(F)c(N4CCNCC4)cc3n21 (configuration not stated) [ulifloxacin] (10 µM) | 106% (inactive)
8 | CN(C)CCOC(c1ccc(Cl)cc1)c1ccccn1 (configuration not stated) [carbinoxamine] (10 µM) | 96% (inactive)
9 | CN(C)CCn1cc(S(=O)(=O)c2cccc(F)c2)c2cccnc21 (10 µM) | 109% (inactive)
10 | O=[N+]([O-])c1ccc2nc(COCc3nc4ccc([N+](=O)[O-])cc4[nH]3)[nH]c2c1 (10 µM) | 94.5% (inactive)
11 | CC1=C(C(=O)OC2CCCCC2)C(c2ccc([N+](=O)[O-])cc2)C2=C(CC(C)(C)CC2=O)N1 (configuration not stated) (0.833333 µM) | 104% (inactive)
12 | CN1CCC(NC(=O)c2cc(-c3c(O)cc(O)cc3Oc3ccc([N+](=O)[O-])cc3)on2)CC1 (0.833333 µM) | 95.5% (inactive)
13 | CC(CCc1ccccc1)NC(C)C(O)c1ccc(O)cc1 (configuration not stated) [buphenine] (10 µM) | 114% (inactive)
14 | CN1CCN(c2cccc(Nc3nc4c(-c5ccc(S(C)(=O)=O)cc5)cccn4n3)c2)CC1 (0.833333 µM) | 106% (inactive)
15 | c1ccc(Oc2cccnc2)cc1 (10 µM) | 103% (inactive)
16 | Nc1ncc(Cc2ccc(Br)cc2)s1 (10 µM) | 102% (inactive)
17 | CCn1cc(C(=O)O)c(=O)c2ccc(-c3ccncc3)cc21 [rosoxacin] (10 µM) | 112% (inactive)
18 | Cc1ccc(CNc2ncnc3ccc(-c4ccc(CO)o4)cc23)o1 (10 µM) | 106% (inactive)
19 | O=C(O)C1(C(=O)O)CCC1.[NH2-].[NH2-].[Pt+2] [carboplatin] (10 µM) | 102% (inactive)
20 | CC(C)(C)NCC(O)c1ccc(O)c(CO)c1 (configuration not stated) [albuterol] (10 µM) | 100% (inactive)
21 | CN(C)CCc1c[nH]c2ccc(Cn3cncn3)cc12 [rizatriptan] (10 µM) | 114% (inactive)
22 | O=S(=O)(O)c1ccc(O)cc1 [4-phenolsulfonic-acid] (10 µM) | 114% (inactive)
23 | Cc1ccc2c(=O)c3ccccc3n(CCCN)c2c1C (10 µM) | 110% (inactive)
24 | N[C@@H](CSC(c1ccccc1)(c1ccccc1)c1ccccc1)C(=O)O [S-trityl-L-cysteine] (0.833333 µM) | 110% (inactive)
25 | O=C(Nc1ccccc1)OCC(CN1CCCCC1)OC(=O)Nc1ccccc1 (configuration not stated) [diperodon] (10 µM) | 108% (inactive)
26 | O=C(Nc1ccc(S(=O)(=O)Nc2nccs2)cc1)C(c1ccccc1)c1ccccc1 (10 µM) | 105% (inactive)
27 | Cc1ccccc1NC(=O)Nc1ccc(CC(=O)N(C)[C@@H](CC(C)C)C(=O)NCC[C@H](NC(=O)[C@@H]2CCCN2S(=O)(=O)c2cc(Cl)cc(Cl)c2)C(=O)O)cc1 (10 µM) | 91% (inactive)
28 | Oc1ccc(OC2CCCCO2)cc1 (configuration not stated) [deoxyarbutin] (10 µM) | 97% (inactive)
29 | CS(=O)(=O)Nc1ccc(-c2coc3cc(OCc4cccc(C(=O)O)c4)ccc3c2=O)cc1 (10 µM) | 97% (inactive)
30 | CN(C(=O)c1ccc(F)cc1C(F)(F)F)C1CCN(c2nnc(-c3ccnn3C)c3ccccc23)CC1 [taladegib] (10 µM) | 102% (inactive)
31 | Nc1nc(Nc2ccccc2)nc2c1ncn2[C@@H]1O[C@H](CO)[C@@H](O)[C@H]1O (10 µM) | 102% (inactive)
32 | CC(=O)NCCCS(=O)(=O)O [acamprosate] (10 µM) | 102% (inactive)
